Measurements: publication PMC6792352, “Limited Chemical Structural Diversity Found to Modulate Thyroid Hormone Receptor in the Tox21 Chemical Library” (Environmental Health Perspectives, 2019)
Where a name gives a salt, the structure may show the parent alone.

tested on: thyroid hormone receptor (endogenous TRα and TRβ); set-up: species or system GH3-TRE-Luc (rat pituitary); GH3-TRE-Luc luciferase reporter, antagonist mode against 1 nM T3, loss of signal, qHTS; settings: read-out: Average AC50 (uM) GH3-TRE-Antag, antagonist mode, 1 nM T3, no GH3 cytotoxicity hit

| Compound | AC50 |
| --- | --- |
| CCCCCCCCCC(C)C=O (centres unmarked) [2-Methylundecanal] | 40.2 µM |
| CC1(C)N=C(N)N=C(N)N1c1ccc(Cl)cc1 [Cycloguanil hydrochloride] | 28.6 µM |
| O=C(O)c1cccc(-c2noc(-c3ccccc3F)n2)c1 [Ataluren] | 10.8 µM |
| NC(=O)N(O)[C@@H]1C=C[C@H](Oc2cccc(Oc3ccc(F)cc3)c2)C1 [CJ-013790] | 81.3 µM |
| O=S(=O)(c1cccc2cnccc12)N1CCCNCC1 [Fasudil hydrochloride] | 30.1 µM |
